Source: PubChem (National Center for Advancing Translational Sciences (NCATS))
The full list was thinned out, with hits kept by preference.
Giardia FBPA inh-1: qHTS Assay for Inhibitors of Fructose-1,6-bisphosphate Aldolase from Giardia Lamblia. AID 2451, 2010. purified Giardia FBPA. Potency, µM (top dose mostly 59.6 µM), inactives show at the top dose activity, negative = inhibition, hits mostly inhibitors. A8B2U2. 290,000 compounds, 0.71% hits; further: potency means the concentration at half of the fitted maximal effect; on the % scale 0 is the no-effect control and ±100 the full control effect; nearly all actives have a fitted effect of over 55% in size
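40 nM FBPA preincubated 10 min at RT with compound (up to 57.5 uM final), then substrate plus GAPDH/TPI/NAD/arsenate coupling and diaphorase/resazurin added. Fluorescence read after 20 min at RT, 525/598 nm.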
CHX counter: Cycloheximide Counterscreen for Small Molecule Inhibitors of Shiga Toxin. cell reporter, cycloheximide protein synthesis inhibition counterscreen. max response, %. 300,000 compounds, 12% hits. AID 2314, 2010; in the data active means max response mostly above about 13%, no sharp cut-off; inactive means mostly below about 14%; further: read at 38.3 µM for the half of the compounds with a filed dose; 0% is about no effect
TbPYK inhibitor: qHTS of Trypanosoma Brucei Inhibitors; AID 624173, 2012; TbPYK enzyme, Kinase-Glo Plus ATP luminescence, 45 min; pyruvate kinase (Trypanosoma brucei), Q57TT1; 410,000 compounds, 0.12% hits; Potency, µM (titrated, usually from 76.8 µM), for the others: top-dose activity, negative = inhibition, most hits filed as inhibitors; further: potency means the concentration at half of the fitted maximal effect; on the % scale 0 is the no-effect control and ±100 the full control effect; nearly all actives have a fitted effect of over 50% in size
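Readout: single end-point luminescence (Kinase-Glo Plus, 10 min). Reaction conditions were TbPYK/substrate plus 130 uM ADP, 45 min at RT, pH 7.2 TEA buffer. No-enzyme wells served as controls, and data were normalized before concentration-response fitting.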
LmPK inhibitor: qHTS Assay for Inhibitors of Leishmania Mexicana Pyruvate Kinase (LmPK) | Potency, µM (top dose mostly 57.5 µM), without a hit: at the highest dose activity change, negative = inhibition, most hits filed as inhibitors | purified LmPK, Kinase-Glo ATP luminescence, 1 h | 290,000 compounds, 0.37% hits | AID 1721, 2009; further: potency means the concentration at half of the fitted maximal effect; on the % scale 0 is the no-effect control and ±100 the full control effect
Target sequence (Q27686 whole entry, looked up): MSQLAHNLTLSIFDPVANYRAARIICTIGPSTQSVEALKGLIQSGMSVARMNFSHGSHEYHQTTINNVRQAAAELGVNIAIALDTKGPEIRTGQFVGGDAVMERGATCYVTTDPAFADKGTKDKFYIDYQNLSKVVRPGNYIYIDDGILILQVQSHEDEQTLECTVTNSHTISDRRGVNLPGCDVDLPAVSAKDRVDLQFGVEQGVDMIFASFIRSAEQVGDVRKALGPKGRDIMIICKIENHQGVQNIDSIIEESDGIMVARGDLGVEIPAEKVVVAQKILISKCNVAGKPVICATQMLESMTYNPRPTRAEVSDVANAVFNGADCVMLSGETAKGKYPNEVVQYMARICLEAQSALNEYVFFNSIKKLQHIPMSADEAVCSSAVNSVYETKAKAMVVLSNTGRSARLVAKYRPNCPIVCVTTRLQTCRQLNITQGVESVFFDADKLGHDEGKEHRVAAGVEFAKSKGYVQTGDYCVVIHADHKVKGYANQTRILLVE
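ATP generated from ADP (0.1 mM) and PEP (0.5 mM) by 0.1 nM LmPK over 1 h at room temperature (pH 7.2 imidazole buffer) was detected by coupled luciferase luminescence. Values were normalized to uninhibited and no-enzyme wells.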
Shiga inhibitor: A qHTS for Small Molecule Inhibitors of Shiga Toxin | Vero cells, Shiga toxin protein synthesis inhibition reporter | inhibition, % at 38.7 µM | 290,000 compounds, 9.2% hits; in the data active means inhibition mostly above about 28%, no sharp cut-off; inactive means mostly below about 43%; further: 0% is about no effect
Sm TGR block: qHTS Assay for the Inhibitors of Schistosoma Mansoni Peroxiredoxins | Schistosoma mansoni thioredoxin glutathione reductase (TGR), Q962Y6 | purified TGR, DTNB reduction, TNB absorbance 405 nm | Potency, µM (titrated, usually from 114 µM), inactives show at the top dose activity change, negative = inhibition, usual class: inhibitors | 360,000 compounds, 3% hits | AID 485364, 2010; further: potency means the concentration at half of the fitted maximal effect; on the % scale 0 is the no-effect control and ±100 the full control effect; nearly all actives have a fitted effect of over 60% in size
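First, TGR (20 nM dispensed) and NADPH were mixed with compound. Second, a 15 min room-temperature incubation followed. Third, further NADPH and then DTNB were added to start the reaction. Finally, TNB absorbance was monitored kinetically.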
Giardia growth: qHTS Assay for Inhibitors of Fructose-1,6-bisphosphate Aldolase from Giardia Lamblia: Giardia lamblia growth inhibition; Potency, µM (titrated, usually from 57.5 µM), for the others: at the top dose activity change, negative = inhibition, usual class: inhibitors; 1,500 compounds, 5% hits; shares compounds with Giardia FBPA inh-1; Giardia lamblia trophozoite growth inhibition; AID 2785, 2010;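 further: potency means the concentration at half of the fitted maximal effect; trophozoites exposed to compound for 48 h at 37 °C; on the % scale 0 is the no-effect control and ±100 the full control effect; nearly all actives have a fitted effect of over 70% in size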
Mammal cell tox: qHTS Assay for Inhibitors of Fructose-1,6-bisphosphate Aldolase from Giardia Lamblia: Mammalian cellular toxicity; shares compounds with Giardia FBPA inh-1; mammalian cell viability counter-screen, qHTS; Potency, µM (doses to about 57.5 µM), inactives show at the highest dose viability change, negative = toxicity, most hits filed as inhibitors; 1,500 compounds, 4% hits; AID 2786, 2010;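 further: Chinese hamster ovary cells used as mammalian cytotoxicity surrogate; viability measured as cellular ATP by luminescence; potency means the concentration at half of the fitted maximal effect; compound exposure lasted 48 h before reading; on the % scale 0 is the no-effect control and ±100 the full control effect; nearly all actives have a fitted effect of over 60% in size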
Giardia FBPA inh-2: qHTS Assay for Inhibitors of Fructose-1,6-bisphosphate Aldolase from Giardia Lamblia: Primary screen confirmation; shares compounds with Giardia FBPA inh-1; purified Giardia aldolase enzyme activity, qHTS; Potency, µM (highest dose often 57.5 µM), without a hit: at the highest dose activity change, negative = inhibition, hits mostly inhibitors; 1,500 compounds, 5% hits; AID 2787, 2010; further: potency means the concentration at half of the fitted maximal effect; on the % scale 0 is the no-effect control and ±100 the full control effect; nearly all actives have a fitted effect of over 45% in size
Rabbit FBPA inh: qHTS Assay for Inhibitors of Fructose-1,6-bisphosphate Aldolase from Giardia Lamblia: Rabbit FBPA Selectivity | 1,500 compounds, 4% hits | Potency, µM (top dose mostly 57.5 µM), for inactives: at the highest dose activity, negative = inhibition, most hits filed as inhibitors | Rabbit muscle FBPA enzyme inhibition, selectivity counter-screen | AID 2794, 2010 | shares compounds with Giardia FBPA inh-1; further: potency means the concentration at half of the fitted maximal effect; on the % scale 0 is the no-effect control and ±100 the full control effect; nearly all actives have a fitted effect of over 60% in size
GAPDH counter: qHTS Assay for Inhibitors of Fructose-1,6-bisphosphate Aldolase from Giardia Lamblia: Coupling assay counterscreen confirmation; shares compounds with Giardia FBPA inh-1; GAPDH coupling enzyme counterscreen, biochemical, qHTS; Potency, µM (top dose mostly 57.5 µM), without a hit: at the top dose activity change, negative = inhibition, most hits filed as inhibitors; 1,500 compounds, 6% hits; further: potency means the concentration at half of the fitted maximal effect; on the % scale 0 is the no-effect control and ±100 the full control effect; nearly all actives have a fitted effect of over 55% in size
* hit, by the source's call; ? = inconclusive; . = no result shown; [ ] = another dose, or the depositor's remark. Unless noted, the call rests on the fitted dose curve; in most records, active means well fitted curve in the direction sought with a large enough effect; inconclusive means small, poorly fitted or top-dose-only effect, or another doubt; inactive means no such curve, though single readings can be large; an effect the other way counts as inactive or inconclusive.

SMILES	Giardia FBPA inh-1	CHX counter	TbPYK inhibitor	LmPK inhibitor	Shiga inhibitor	Sm TGR block	Giardia growth	Mammal cell tox	Giardia FBPA inh-2	Rabbit FBPA inh	GAPDH counter
N#C/C(=C/c1ccco1)C(N)=S	16µM*	-1	0%	6%	3	-1%	?	6%	2%	2%	6%
CCOC(=O)c1cnc(-n2nc(C)cc2C)[nH]c1=O	4.5µM*	-2	1%	2%	-13	8%	-7%[38.3 µM]	-12%	-21%	-11%	-14%
Cc1ccc(C(=O)Nc2nnc(S(=O)(=O)N3CCOCC3)s2)cc1	18µM*	1	0%	-4%	-3	-25%	?	1%	?	?	25µM*
CCOc1ccc2nc(N3CCN(C(=O)c4ccc5c(c4)CCCC5)CC3)sc2c1	.	.	-2%	.	.	8%	.	.	.	.	.
O=C(NCCNC(=O)c1ccco1)c1ccc(F)cc1	-5%	1	3%	-12%	-4	3%[57.1 µM]	.	.	.	.	.
COc1ccc(NS(=O)(=O)c2c(C)cc(C)cc2C)cn1	?	4	0%	-11%	-21	-21%	-13%[38.3 µM]	1%	-17%	-20%	-20%
O=C(COCc1cc(-c2ccc3c(c2)OCO3)on1)Nc1cccnc1	9%	12	0%	-3%	3	-2%	.	.	.	.	.
CC(C)=NO[C@@H](C)c1cc(-c2c(C)cc(C)cc2C)no1	1%[12.9 µM]	.	.	.	.	.	.	.	.	.	.
CC(=O)N1CCc2c(sc3c2c(=O)n(-c2ccccc2)c(=O)n3CC(=O)c2ccc(F)cc2)C1	.	.	-2%	.	.	6%	.	.	.	.	.
CN1CCc2c(sc(/N=C/c3c[nH]c4ccccc34)c2C#N)C1	18µM*	10	-12%	-9%	13	0%	14%[10.4 µM]	-16%	-25%	-19%	?
NNc1nc(-c2ccccc2)cc(-c2ccc(Br)cc2)n1	-10%	2	-5%	1%	-9	21%	.	.	.	.	.
CCOC(=O)c1c(-c2cccs2)csc1NC(=O)CNCCN1CCOCC1	23%	-5	.	-1%	-1	-16%	.	.	.	.	.
Cc1cc(-c2nnc(CCC(=O)NC(C)(C)C34CC5CC(CC(C5)C3)C4)o2)no1	.	.	-6%	.	.	.	.	.	.	.	.
CCOC(=O)c1ccc(NC(=O)Nc2ccc(S(N)(=O)=O)cc2)cc1	4%	-2	0%	-1%	-2	-11%	.	.	.	.	.
